Screening data deposited in PubChem BioAssay by National Center for Advancing Translational Sciences (NCATS).
PTAP TSG101 blk: blocks PTAP/TSG101 interaction to inhibit HIV-1 budding; Fluorescence polarization, FITC-PTAP peptide / Tsg101 binding; 340,000 tested, under 10 active; AID 493005; Potency, µM (doses to about 115 µM), without a hit: at the highest dose activity change, negative = inhibition, usual class: inhibitors; Q99816; active = well fitted inhibition curve with a large enough effect in the main read-out, with a control signal flat, not every such curve was filed as active; inconclusive = small, poorly fitted or top-dose-only effect, or effect the other way, or a change in a side signal; inactive = no such curve, though single readings can be large or run the other way; note: % of control where 0% means no effect
Target sequence (Q99816 whole entry, looked up): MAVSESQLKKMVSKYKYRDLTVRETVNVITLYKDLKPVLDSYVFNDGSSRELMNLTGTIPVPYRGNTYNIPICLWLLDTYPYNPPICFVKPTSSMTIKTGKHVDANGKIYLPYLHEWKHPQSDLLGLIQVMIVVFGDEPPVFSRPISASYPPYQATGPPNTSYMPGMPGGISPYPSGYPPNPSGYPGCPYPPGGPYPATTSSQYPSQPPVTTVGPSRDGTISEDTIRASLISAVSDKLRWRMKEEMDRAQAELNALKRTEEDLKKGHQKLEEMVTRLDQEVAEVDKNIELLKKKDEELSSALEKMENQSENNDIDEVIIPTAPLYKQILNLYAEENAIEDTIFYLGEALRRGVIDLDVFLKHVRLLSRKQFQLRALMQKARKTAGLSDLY
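FP read-out: FITC-PTAP peptide, 50 nM final, binding Tsg101 binding domain, 10 uM final; 20 min, r.t.; 10 mM HEPES pH 7.5, 0.15 M NaCl, 0.01% Tween 20, 3 mM EDTA, 0.1 mM TCEP.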
a7 integrin act: integrin-mediated muscular dystrophy alleviation activation | alpha7betagal myoblasts, beta-gal FDG fluorescence, 48 h | Potency, µM (highest dose often 38.3 µM), for the others: top-dose activation, most hits filed as activators | actives 0.064% (n = 350,000);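 note: 100% = response of the positive control SU9516; nearly all actives have a fitted effect of over 60% in size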
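Alpha7betagal+/- myoblasts (passage 13) were plated 16-24 hr, then exposed to compounds (1:260 dilution of DMSO stock) for 48 hours at 37C. After MPER lysis, β-galactosidase reporter activity was read as FDG fluorescence (ex 480/em 540) after 30 minutes.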
Mito fusion act: blocks mitochondrial division or promotes mitochondrial fusion; S. cerevisiae fusion-defective mutant growth rescue, CellTiterGlo 48 h; actives 0.23% (n = 320,000); AID 485298; Potency, µM (highest dose often 46.1 µM), for the others: top-dose growth rescue (activation), hits mostly activators; note: % of control where 0% means no effect; nearly all actives have a fitted effect of over 45% in size
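Growth-rescue viability read-out: after 48 h at the non-permissive 37C in glycerol/ethanol YPEG, yeast mitochondrial fusion mutants are measured by CellTiterGlo luminescence; compounds (23 nl pinned per well) restoring growth score as division inhibitors or fusion activators.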
S-ASM inh: inhibitors of human secretory acid sphingomyelinase; P17405; placental ASM, HMU-PC fluorogenic substrate, 60 min; Potency, µM (titrated, usually from 57.5 µM), inactives show at the highest dose activity change, negative = inhibition, actives largely listed as inhibitors; actives 0.006% (n = 340,000)
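qHTS format. ASM enzyme prepared from human placenta hydrolyses the fluorogenic substrate HMU-PC0 (9 uM final) over 60 min at 37 °C after a 10 min compound preincubation.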
GALK inh: galactokinase (human) inhibition. Potency, µM (top dose mostly 57.5 µM), for inactives: at the top dose activity change, negative = inhibition, hits mostly inhibitors. AID 1868. actives 0.007% (n = 270,000). P51570. Purified GALK, Kinase-Glo residual ATP luminescence; note: % is set by controls: 0 for no effect and ±100 for the full control effect
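Galactose (100 uM) and ATP (35 uM) were turned over by 5 nM GALK for 1 h at RT. Kinase-Glo Plus then converted the remaining ATP into a luminescent signal.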
AT treatment: potential ataxia-telangiectasia treatments restoring KAP-1 phosphorylation; AID 485349; Potency, µM (top dose mostly 57.5 µM), for the others: at the top dose activation, actives largely listed as activators; F2112 A-T fibroblasts, KAP-1 phosphorylation AlphaLISA; neocarzinostatin DNA damage 30 min before lysis; actives 0.19% (n = 320,000); note: % of control where 0% means no effect; nearly all actives have a fitted effect of over 45% in size
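hTERT-immortalized A-T patient fibroblasts (F2112), 500 cells/well in OPTI-MEM, 1% FBS, got compounds for 60 min, then NCS for 30 min at 37C. Lysates were then assayed for phospho-KAP-1 by AlphaLISA (anti-pKAP1 donor, anti-KAP1 acceptor beads), 6 hr at 25C.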
Numbers without * were called inactive; i = inactive; u = inconclusive; x = no result shown; ! = a repeat was not active; [ ] = dose if it differs, or a comment. Compounds with a hit are over-represented: about 0.46% of the library has one in this group of screens. Unless noted, calls come from the whole dose curve; as a rule, active = well fitted curve in the direction sought with a large enough effect; inconclusive = small, poorly fitted or top-dose-only effect, or another doubt; inactive = no such curve, though single readings can be large; an effect the other way counts as inactive or inconclusive. Potency is the fitted concentration of half-maximal effect.

SMILES | PTAP TSG101 blk | a7 integrin act | Mito fusion act | S-ASM inh | GALK inh | AT treatment
Cc1cc(=O)oc2c1ccc1oc(/C(=N/O)c3ccccc3)c(C)c12 | -3% | 9% | u | -25% | 0% | -7%
Fc1ccc(C(c2ccc(F)cc2)N2CCN(C/C=C/c3ccccc3)CC2)cc1 | -1% | x | -48% | -8% | -2% | 40µM*
Cc1cccc2c(N=O)c(O)[nH]c12 | -4% | -25% | 0% | -1% | 0% | 3.2µM*
CCC(C)Sc1cccc(-c2nc3ccc(C)cn3c2NC2CCCCC2)c1 (stereo not drawn) | 2% | -34% | 5% | 411% | x | 25µM*
COc1ccc(C=C2SC(=O)NC2=O)cc1OC | -1% | -33% | x | 1% | x | x
COc1cc(OC)c(C(=O)N(CCc2ccccc2)Cc2ccccc2)cc1OC | -6% | -12% | -1% | -3% | -3% | 4%
O=C(Nc1c2c(nn1-c1ccc([N+](=O)[O-])cc1)CS(=O)(=O)C2)c1ccco1 | -4% | 7% | -8% | 0% | -5% | 8%
CN1CCN(c2nc3cc(C(F)(F)F)ccc3n3cccc23)CC1 | 1% | x | 18µM* | -16% | x | x
CC(=O)n1c2ccccc2c2ccccc21 | -5% | -11% | 3% | -4% | 0% | -3%
CC(C)(C)OC(=O)N1CSC[C@H]1C(=O)NC[C@H](CC(=O)O)c1ccc(Cl)cc1 | 0% | -33% | 16% | 7% | 3% | 7.1µM*
CS(=O)(=O)N(Cc1ccc(C(=O)NC2CCCCC2O)cc1)c1ccccc1 (stereo not drawn) | -2% | -18% | 0% | 1% | 0% | -7%
O=C(Nc1cccc(Cl)c1)c1csc(-c2ccccc2)n1 | -4% | 30% | u | -15% | -2% | 32µM*
COc1ccc(-c2sc3ccc(OC)cc3c2C#Cc2cncn2C)cc1 | 0% | -16% | x | 110% | x | 28µM*
COCCOC(=O)C1=C(C)NC(C)=C(C(=O)OC/C=C/c2ccccc2)C1c1cccc([N+](=O)[O-])c1 (stereo not drawn) | x | x | 5.8µM* | x | x | x
Nc1cccc2c1C(=O)N(Cc1cccc(Cl)c1)C2=O | -1% | 0% | 0%[9.22 µM] | 412% | -2% | 25%
Oc1ccc(CNc2ccc(C(F)(F)F)cc2Cl)c2cccnc12 | x | x | 16% | x | x | -17%
CN(CC(=O)Nc1cccc(F)c1)C(=O)c1ccc(-c2ccc(Cl)cc2)o1 | 0% | 11µM* | -7% | -28% | -8% | 3%
NC(=O)c1ccsc1NC(=O)c1ccc2c(c1)CCCC2 | 0% | -28% | u | -3% | x | -5%
CC(C)CN(CC(C)C)CC(O)COc1ccccc1Br (stereo not drawn) | -1% | -10% | -5% | -1% | 1% | 20µM*
O=C(CN(c1cccc(C(F)(F)F)c1)S(=O)(=O)c1ccccc1)Nc1cccc(Cl)c1 | x | x | 1% | x | x | x
Cc1ccccc1Nc1n[nH]c(C)c1[N+](=O)[O-] | 0% | -11% | 5% | -5% | 1% | -2%
Cc1ccc(NC(=O)CN(C)Cc2cc(=O)n3ccsc3n2)cc1 | -6% | 18% | 0% | 2% | -1% | 13µM*
N#Cc1ccc(OCC(O)CS(=O)(=O)c2ccccc2)cc1 (stereo not drawn) | 2% | 10µM* | -5% | 2% | -1% | 0%
C=CCn1c(CNC(=O)c2ccccc2F)nnc1SCc1nc2ccccc2c(=O)[nH]1 | 1% | u | -1% | 0% | 0% | -2%
CCCc1nnc(NC(=O)CCC(=O)O)s1 | -2% | 6% | 13µM* | 2% | 1% | 8%
SMILES | PTAP TSG101 blk | a7 integrin act | Mito fusion act | S-ASM inh | GALK inh | AT treatment
CCCCC#Cc1nc(NC)c2ncn([C@@H]3O[C@H](CO)[C@@H](O)[C@H]3O)c2n1 | x | x | 1% | x | x | x
CCc1ccc(Nc2ccc(C(=O)O)cc2[N+](=O)[O-])cc1 | -8% | -8% | 20µM* | -4% | 0% | 12%
CN(C)C(=O)C1Cc2ccccc2CN1S(=O)(=O)c1ccc(F)cc1 (stereo not drawn) | -4% | -1% | -1% | 5% | 3% | -4%
O=C(O)c1ccccc1Nc1cccc(OCc2ccc3ccccc3n2)c1 | -1% | x | 15µM*! | -1% | x | 1%
CS(=O)(=O)c1[nH]nc(-c2cccc(Cl)c2)c1C#N | -3% | 3% | -1% | 1% | -1% | 40µM*
Cc1ccc(-c2c(C(=O)N(C)Cc3ccccc3)oc(=O)c3ccccc23)cc1 | 0% | u | 16µM* | -1% | 3% | 22%
COCCOC(=O)C1=C(C)NC(C)=C(C(=O)OC(C)C)C1c1cccc([N+](=O)[O-])c1 (stereo not drawn) | -3% | x | 21µM*! | -8% | -2% | 11%
FC(F)Oc1ccc(-n2cc(-c3ccccc3)[n+]3c2CCCCC3)cc1 | 1% | -24% | 2% | 3% | 1% | 14µM*
Cc1cccc(C)c1NC(=O)CS(=O)CC(=O)NCC1OCCc2ccccc21 (stereo not drawn) | 0% | u | 1% | 2% | -2% | -1%
COc1cccc(-c2nc(N3CCN(C)CC3)c3ccccc3n2)c1O | -7% | -28% | 4% | -7% | -2% | 12%
Cc1cn(C(=O)c2ccccc2)c(=S)n1-c1ccc(Br)cc1 | -1% | 11% | 16µM* | -17% | -3% | 1%
Nc1c(C(=O)Nc2nc3ccccc3s2)sc2nc(-c3cccs3)ccc12 | u | -56% | 3% | 15% | 0% | 16µM*
NC(=O)CSc1nc2ccc([N+](=O)[O-])cc2[nH]1 | -1% | -17% | 14µM* | 0% | 6% | -1%
Cc1cccc(OCc2nnc(SCC(=O)NC3CCCCC3)n2C)c1 | 1% | -6% | -1% | -1% | -1% | -4%
COCCCN=Cc1c(C)[nH]n(-c2ccc(Br)cc2Br)c1=O | -1% | 0% | 3% | 1% | 1% | 1%
Oc1ccc2ccccc2c1SSc1c(O)ccc2ccccc12 | x | x | 6% | x | x | x
O=C1CC(c2ccc(F)cc2)c2cc3c(cc2N1)CCC3 (stereo not drawn) | -7% | -18% | 11µM* | -7% | -7% | -14%
O=C(Nc1cccc(Br)c1)c1ccccc1-c1ccccc1 | -2% | 8% | 16µM* | -11% | -1% | 4%
COc1ccc(C(=O)N2CCCN(C)CC2)cc1S(=O)(=O)N(C)Cc1ccccc1 | -2% | -17% | 2% | 4% | x | -8%
